Assay outcomes: PubChem, several laboratories
A selection: hits, their analogues and other compounds. The true share with any hit is near 2.4%.
CRFR2-BP antag: antagonists of CRF-BP/CRF-R2 complex, primary screen, cell-based, HEK293, calcium dye fluorescence, uHTS; CRF-induced calcium fluorescence; inhibition, % at 11.8 µM; 0.59% of 350,000 active; AID 588475, 2011;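 active means inhibition of the ligand-induced calcium signal above about 50% at the single tested concentration, limit read from the data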
TLR4 MyD88 comp: inhibitors of TLR4-MyD88 association in cells, primary screen, cell-based, HeLa CL3-4, BLA complementation, FRET ratio; Toll-like receptor 4 (Homo sapiens) + Myeloid differentiation primary response protein …; HeLa CL3-4 TLR4/MyD88 BLA complementation; inhibition, % at 8.4 µM; 0.18% of 200,000 active; AID 861, 2007; in the data active means inhibition above about 25%;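 further: 0% = vehicle and 100% = reference inhibitor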
TLR9-MyD88 inh: inhibitors of TLR9-MyD88 association in cells, primary screen, cell-based, CHO, BLA complementation, fluorescence; Toll-like receptor 9 (Homo sapiens) + Myeloid differentiation primary response protein …; 0.21% of 340,000 active; CCF4 FRET ratio; inhibition, % at 4.98 µM;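 active means inhibition above the mean over all tested compounds plus 3 SD, cut at about 21% in these data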;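 further: 0% = DMSO only wells and 100% = clavulanate BLA inhibitor control wells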
Target sequence (Q99836 whole entry, looked up): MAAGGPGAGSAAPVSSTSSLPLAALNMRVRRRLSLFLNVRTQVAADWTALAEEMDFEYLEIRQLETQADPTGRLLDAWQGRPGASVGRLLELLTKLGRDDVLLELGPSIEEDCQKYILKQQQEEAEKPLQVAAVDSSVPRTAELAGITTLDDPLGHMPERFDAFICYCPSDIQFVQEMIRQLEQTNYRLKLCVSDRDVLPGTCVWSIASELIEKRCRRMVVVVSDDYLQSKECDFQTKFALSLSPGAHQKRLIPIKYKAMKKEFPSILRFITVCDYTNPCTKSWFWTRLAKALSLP
Target sequence (Q9NR96 whole entry, looked up): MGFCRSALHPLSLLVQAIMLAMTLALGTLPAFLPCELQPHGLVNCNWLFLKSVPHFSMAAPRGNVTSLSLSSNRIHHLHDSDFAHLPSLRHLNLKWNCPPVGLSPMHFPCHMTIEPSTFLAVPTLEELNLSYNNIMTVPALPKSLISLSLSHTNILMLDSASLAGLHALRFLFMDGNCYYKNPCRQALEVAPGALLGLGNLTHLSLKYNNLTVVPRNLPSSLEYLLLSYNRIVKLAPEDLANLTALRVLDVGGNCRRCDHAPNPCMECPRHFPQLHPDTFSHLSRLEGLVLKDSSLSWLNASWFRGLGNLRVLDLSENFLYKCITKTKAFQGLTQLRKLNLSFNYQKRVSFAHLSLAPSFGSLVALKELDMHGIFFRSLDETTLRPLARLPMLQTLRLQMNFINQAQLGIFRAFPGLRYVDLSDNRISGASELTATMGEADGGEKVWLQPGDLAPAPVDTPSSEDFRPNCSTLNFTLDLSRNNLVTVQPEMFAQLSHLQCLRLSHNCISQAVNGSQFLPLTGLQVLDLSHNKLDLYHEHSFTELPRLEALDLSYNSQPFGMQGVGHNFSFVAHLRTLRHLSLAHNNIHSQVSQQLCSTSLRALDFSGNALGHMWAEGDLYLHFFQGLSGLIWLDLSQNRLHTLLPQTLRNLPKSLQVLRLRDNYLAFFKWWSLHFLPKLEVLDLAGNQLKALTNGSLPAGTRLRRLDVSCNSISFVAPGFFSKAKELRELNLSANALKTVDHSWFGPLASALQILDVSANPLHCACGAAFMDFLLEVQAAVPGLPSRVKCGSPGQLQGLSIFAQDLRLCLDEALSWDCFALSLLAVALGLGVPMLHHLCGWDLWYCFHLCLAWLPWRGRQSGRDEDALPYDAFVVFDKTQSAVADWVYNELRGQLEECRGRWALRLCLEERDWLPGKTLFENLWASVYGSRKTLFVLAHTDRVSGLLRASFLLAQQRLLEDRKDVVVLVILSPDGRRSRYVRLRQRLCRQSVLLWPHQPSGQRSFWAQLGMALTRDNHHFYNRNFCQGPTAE
NOD2-RIPK2 inh: NOD2-RIPK2 binding disruptors in cells, primary screen, fluorescence, CHO cells, BLA complementation; 0.38% of 360,000 active; AID 624267, 2012; Receptor-interacting serine/threonine-protein kinase 2 (Homo sapiens), O43353; CCF4 ratio; inhibition, % at 4.98 µM; in the data active means inhibition above about 21%;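 further: 0% = vehicle only and 100% = reference blocker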
HTR2A ag: mouse Htr2a agonists via beta-arrestin recruitment, primary screen, cell-based, luminescence | 0.66% of 360,000 active | activation, % at 7.6 µM | AID 624169, 2012 | CHO-K1 mHTR2A beta-arrestin complementation; percent of 30 µM serotonin response | 5-hydroxytryptamine receptor 2A (Mus musculus), P35363;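 active means activation above a run cutoff, the mean activation of all tested compounds plus 3 SD, cut at about 14% in these data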;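 further: 0% = plate median of compound wells and 100% = 30 µM serotonin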
ABHD5-PLIN5 inh: ABHD5-PLIN5 interaction inhibitors, primary screen, cell lysate, split luciferase complementation, luminescence; Perilipin-5 (Homo sapiens) + 1-acylglycerol-3-phosphate O-acyltransferase ABHD5 (Homo …; 0.78% of 360,000 active; inhibition, % at 4 µM; Split G. princeps luciferase complementation, 4 h; AID 602281, 2012;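 active means inhibition above the mean inhibition across every tested compound plus 3 SD, cut at about 22% in these data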;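 further: 0% = DMSO only wells and the 100% control is not disclosed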
* hit, by the source's call.

CN(C)c1ccc(C=C2C(=O)OC(C)(C)OC2=O)cc1 was read as CRFR2-BP antag 52*, TLR4 MyD88 comp -1, TLR9-MyD88 inh 5, NOD2-RIPK2 inh -11, HTR2A ag 1 and ABHD5-PLIN5 inh 0.
For COc1ccc(C2Nc3ccccc3C(=O)N2c2ccccc2)cc1CSc1ccccn1 (stereo not drawn) the results were CRFR2-BP antag 58*, TLR4 MyD88 comp -5, TLR9-MyD88 inh -7, NOD2-RIPK2 inh -9, HTR2A ag 4 and ABHD5-PLIN5 inh -5.
CCC(C)NC(=O)CSc1nc2ccccc2c(=O)n1CCCC(=O)NCC1CCCO1 (stereo not drawn) was read as CRFR2-BP antag 51*, TLR4 MyD88 comp 2, TLR9-MyD88 inh 1, NOD2-RIPK2 inh 2, HTR2A ag 0 and ABHD5-PLIN5 inh 2.
Screening N#Cc1ccc(Nc2nc(-c3ccccc3)c(C(=O)c3ccccc3)s2)cc1 returned NOD2-RIPK2 inh -5, HTR2A ag 5 and ABHD5-PLIN5 inh 4.
`Cc1csc(=O)n1CCC(=O)OCC(=O)NCc1ccccc1` gave CRFR2-BP antag -5, TLR9-MyD88 inh -4, NOD2-RIPK2 inh -4, HTR2A ag 4 and ABHD5-PLIN5 inh 1.
Screening Cc1ccc(NC(=O)C2(C)CCN2C(=O)C2CCCCC2)cc1C (stereo not drawn) returned NOD2-RIPK2 inh -7, HTR2A ag -6 and ABHD5-PLIN5 inh -1.
Screening CO/N=C(\C(=O)N[C@@H]1C(=O)N2C(C(=O)O)=C(COC(N)=O)CS[C@H]12)c1ccco1 returned CRFR2-BP antag -1, TLR4 MyD88 comp -4, TLR9-MyD88 inh -7, NOD2-RIPK2 inh -3, HTR2A ag 15* and ABHD5-PLIN5 inh -1.
`CNc1ccc(Br)cc(C(=O)/C=C/c2ccc(Cl)cc2Cl)c1=O` gave CRFR2-BP antag -20, TLR4 MyD88 comp -3, TLR9-MyD88 inh 8, NOD2-RIPK2 inh -2, HTR2A ag -3 and ABHD5-PLIN5 inh 57*.
For Cc1noc(C)c1S(=O)(=O)N1CCC(C(=O)N2CCN(c3ccc(F)cc3)CC2)CC1 the results were CRFR2-BP antag 60* and TLR4 MyD88 comp -8.
`CC1C(=O)C(C)C(c2cc(Br)ccc2O)NC1c1cc(Br)ccc1O` (stereo not drawn) gave CRFR2-BP antag 58*, TLR9-MyD88 inh 7, NOD2-RIPK2 inh 1, HTR2A ag -6 and ABHD5-PLIN5 inh -14.
For C=CCOc1ccc(C(c2c(O)nc(SC)[nH]c2=O)c2c(O)nc(SC)[nH]c2=O)cc1 the results were CRFR2-BP antag 1, TLR9-MyD88 inh -12, NOD2-RIPK2 inh 11, HTR2A ag 1 and ABHD5-PLIN5 inh 20.
For Cc1cc(F)cc(-c2cc(C(=O)NCC3CCCCC3)[nH]n2)c1 the results were NOD2-RIPK2 inh 12, HTR2A ag -5 and ABHD5-PLIN5 inh -7.
O=C(Cn1ncn2c(cc3ccccc32)c1=O)NCc1ccco1 was read as CRFR2-BP antag 37, TLR4 MyD88 comp -15, TLR9-MyD88 inh 3, NOD2-RIPK2 inh -2, HTR2A ag 4 and ABHD5-PLIN5 inh 29*.
Screening COc1ccccc1CNC(=O)C(=O)NCC1OCCCN1S(=O)(=O)c1cccs1 (stereo not drawn) returned CRFR2-BP antag -5, TLR9-MyD88 inh -9, NOD2-RIPK2 inh 2, HTR2A ag 17* and ABHD5-PLIN5 inh -4.
For Cn1c(=O)n(C)c2cc(S(=O)(=O)Nc3cc(Cl)ccc3O)ccc21 the results were CRFR2-BP antag 103*, TLR4 MyD88 comp -4, TLR9-MyD88 inh -4, NOD2-RIPK2 inh -4, HTR2A ag 6 and ABHD5-PLIN5 inh -3.
O=C1NC[C@H](Cc2ccccc2)N(C[C@@H]2CCCN2C[C@H](Cc2ccc(O)cc2)N2C[C@H](Cc3ccccc3)N(CCc3ccccc3)C(=O)C2=O)C1=O was read as NOD2-RIPK2 inh -3, HTR2A ag -1 and ABHD5-PLIN5 inh 10.
CC(=O)N(C(C)=O)c1cccc(N(Cc2ccccc2)Cc2ccccc2)c1 was read as CRFR2-BP antag 54*, TLR9-MyD88 inh 6, NOD2-RIPK2 inh 0, HTR2A ag -5 and ABHD5-PLIN5 inh 4.
`Cc1ccc2ccccc2c1C(O)c1ncc(-c2cccc(F)c2)[nH]1` (stereo not drawn) gave NOD2-RIPK2 inh -3, HTR2A ag 10 and ABHD5-PLIN5 inh 10.
Screening O=C(COC(=O)C1CC(=O)N(Cc2ccco2)C1)c1ccc(OC(=O)c2ccco2)cc1 (stereo not drawn) returned CRFR2-BP antag 82*, TLR4 MyD88 comp 3, TLR9-MyD88 inh -11, NOD2-RIPK2 inh 2, HTR2A ag -1 and ABHD5-PLIN5 inh 12.
`O=[N+]([O-])c1cc([N+](=O)[O-])c2oc(-c3ccccc3)c(Br)c2c1O` gave CRFR2-BP antag 57*, TLR9-MyD88 inh 7, NOD2-RIPK2 inh 0, HTR2A ag 2 and ABHD5-PLIN5 inh 4.
`Cc1cnc(C)c(Nc2nc(C(N)c3ccccc3)cs2)n1` (stereo not drawn) gave NOD2-RIPK2 inh -9, HTR2A ag 12 and ABHD5-PLIN5 inh 0.
For Cc1cc(C)n(-c2nnc(C)n2/N=C/c2ccccc2O)n1 the results were CRFR2-BP antag 0, TLR4 MyD88 comp -11, TLR9-MyD88 inh 1, NOD2-RIPK2 inh 7, HTR2A ag 7 and ABHD5-PLIN5 inh 2.
For O=C(N/N=C/C=C/c1ccco1)c1ccncc1 the results were CRFR2-BP antag -8, TLR9-MyD88 inh -13, NOD2-RIPK2 inh -4, HTR2A ag 0 and ABHD5-PLIN5 inh 21.
CC(=O)c1ccc(C(=O)Nc2ccc3c(c2)C(=O)NC3=O)cc1 was read as CRFR2-BP antag -2, TLR9-MyD88 inh -7, NOD2-RIPK2 inh 1, HTR2A ag 7 and ABHD5-PLIN5 inh -5.
For COc1cccc(-n2nc(C(N)=O)c(O)cc2=O)c1 the results were CRFR2-BP antag 2, TLR4 MyD88 comp 3, TLR9-MyD88 inh 0, NOD2-RIPK2 inh 2, HTR2A ag 7 and ABHD5-PLIN5 inh -10.
`CCOC(=O)C1=C(Cn2cnc3ccccc32)NC(=O)NC1c1cc(C)ccc1C` (stereo not drawn) gave CRFR2-BP antag -35, TLR4 MyD88 comp -9, TLR9-MyD88 inh 1, NOD2-RIPK2 inh 0, HTR2A ag 59* and ABHD5-PLIN5 inh 0.
